An excerpt weighted towards active compounds, which were near 1.1% of everything screened.
RXFP1 agonist: qHTS Assay for Agonists of the Relaxin Receptor RXFP1. Relaxin receptor 1 (Homo sapiens), Q9HBX9. 370,000 compounds, 0.3% hits. Potency, µM (doses to about 57.5 µM), most hits filed as activators. HEK293T-RXFP1 cAMP TR-FRET, 30 min; response scale: percent of porcine relaxin response, buffer zero; further: nearly all actives have a fitted effect of over 60% in size
Target sequence (Q9HBX9 whole entry, looked up): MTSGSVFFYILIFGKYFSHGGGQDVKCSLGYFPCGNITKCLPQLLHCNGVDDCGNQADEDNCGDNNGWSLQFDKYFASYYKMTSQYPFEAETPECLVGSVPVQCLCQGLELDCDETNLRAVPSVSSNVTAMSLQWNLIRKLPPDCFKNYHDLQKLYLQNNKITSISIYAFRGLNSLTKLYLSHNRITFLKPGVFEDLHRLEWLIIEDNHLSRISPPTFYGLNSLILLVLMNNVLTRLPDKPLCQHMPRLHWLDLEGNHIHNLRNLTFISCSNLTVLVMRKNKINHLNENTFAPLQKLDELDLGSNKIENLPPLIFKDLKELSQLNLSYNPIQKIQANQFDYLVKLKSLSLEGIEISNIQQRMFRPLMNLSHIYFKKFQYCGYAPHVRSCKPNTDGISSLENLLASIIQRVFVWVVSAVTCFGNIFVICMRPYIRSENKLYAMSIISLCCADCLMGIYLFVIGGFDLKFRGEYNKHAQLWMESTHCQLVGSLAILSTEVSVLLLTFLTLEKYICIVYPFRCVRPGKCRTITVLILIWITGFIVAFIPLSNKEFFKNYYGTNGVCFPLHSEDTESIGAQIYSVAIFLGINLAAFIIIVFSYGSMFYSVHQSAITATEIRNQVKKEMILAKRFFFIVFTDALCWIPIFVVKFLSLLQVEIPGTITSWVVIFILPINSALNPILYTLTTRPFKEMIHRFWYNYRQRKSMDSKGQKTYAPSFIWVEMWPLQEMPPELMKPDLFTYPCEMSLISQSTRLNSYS
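Agonist response is measured as cAMP accumulation in an RXFP1-transfected HEK293T line under PDE4 inhibition. Values are scaled between buffer-only and 29 nM porcine relaxin, and EC50s come from standard Hill equation fits.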
a7 integrin act: qHTS for Activators of Integrin-Mediated Alleviation for Muscular Dystrophy. alpha7betagal myoblasts, beta-gal FDG fluorescence, 48 h. Potency, µM (doses to about 38.3 µM), usual class: activators. 350,000 compounds, 0.064% hits; further: nearly all actives have a fitted effect of over 60% in size
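Alpha7betagal+/- myoblasts (passage 13) were plated 16-24 hr, then exposed to compounds (1:260 dilution of DMSO stock) for 48 hours at 37C. After MPER lysis, β-galactosidase reporter activity was read as FDG fluorescence (ex 480/em 540) after 30 minutes.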
gsp agonist: qHTS for Agonist of gsp, the Etiologic Mutation Responsible for Fibrous Dysplasia/McCune-Albright Syndrome: qHTS | gsp mutant cells, cAMP HTRF, 30 min | Potency, µM (doses to about 76.9 µM), most hits filed as activators | 340,000 compounds, 0.13% hits | AID 624287, 2012; active means well fitted activation curve with a large enough effect; inconclusive means small, poorly fitted or top-dose-only effect, or another doubt; inactive means no such curve, though single readings can be large or run the other way; cell line not stated here;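 further: phosphodiesterase inhibitor Ro 20-1724 added with compounds to block cAMP breakdown; nearly all actives have a fitted effect of over 60% in size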
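Cells stably selected in G418 were plated at 2000/well, grown 16-24 hr, then given compounds in DMSO with the PDE inhibitor […] (300 uM solution added) for 30 min at 37C; cAMP was read by HTRF.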
S-ASM inh: Inhibitors of Secretory Acid Sphingomyelinase (S-ASM): qHTS. placental ASM, HMU-PC fluorogenic substrate, 60 min. Potency, µM (top dose mostly 57.5 µM), hits mostly inhibitors. 340,000 compounds, 0.006% hits. AID 504937, 2011
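qHTS format. ASM enzyme prepared from human placenta hydrolyses the fluorogenic substrate HMU-PC0 (9 uM final) over 60 min at 37 °C after a 10 min compound preincubation.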
RXFP1 antagonist: qHTS Assay for Antagonists of the Relaxin Receptor RXFP1 | 350,000 compounds, 0.59% hits | AID 1259400, 2018 | HEK293-RXFP1, relaxin-stimulated cAMP HTRF, 30 min; hits give low values | activity change, negative = inhibition, % at 57.5 µM;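 active means activity change of -60% or lower, but not beyond a set lower limit; inconclusive means change between -60% and -40%, or beyond the set limit; inactive means change above -40%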
gsp antagonist: qHTS for Antagonists of gsp, the Etiologic Mutation Responsible for Fibrous Dysplasia/McCune-Albright Syndrome: qHTS. gsp-mutant cells, cAMP HTRF, 30 min. Potency, µM (titrated, usually from 76.9 µM), usual class: inhibitors. 340,000 compounds, 0.4% hits. AID 624288, 2012; calls by dose curve; cell line not stated here;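 further: intracellular cAMP measured with PDE inhibitor Ro 20-1724 present during compound exposure; nearly all actives have a fitted effect of over 65% in size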
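Cells in G418 medium, seeded 16-24 h, 37C; buffer exchange to DPBS + 1 mM CaCl2, 0.5 mM MgCl2, 0.05% BSA; cpds in DMSO + […] (300 uM stock), 30 min 37C; HTRF cAMP detection.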
Hits are given with their value; . = inactive; ? = inconclusive; / = no result given; [ ] = remark or other dose. Unless noted, the call rests on the fitted dose curve; in most records, active means well fitted curve in the direction sought with a large enough effect; inconclusive means small, poorly fitted or top-dose-only effect, or another doubt; inactive means no such curve, though single readings can be large; an effect the other way counts as inactive or inconclusive.

SMILES | RXFP1 agonist | a7 integrin act | gsp agonist | S-ASM inh | RXFP1 antagonist | gsp antagonist
CCC(=O)Oc1ccc(C/C(=N\O)c2ccc(O)cc2O)o1 | . | . | . | . | -60 | 5.6µM
Cc1cc(N2CCN(S(=O)(=O)c3ccc(Cl)c(Cl)c3)CC2)c2ccccc2n1 | . | . | . | . | . | .
Cc1ccc(CN2CCC(CNC(=O)c3cc4ccc5cccnc5c4[nH]3)CC2)cc1 | . | / | / | / | . | /
CCOC(=O)C1=CC[C@H]2c3c(c4ccccc4n3C)C(=O)C1N2C | . | . | . | . | / | .
Cc1[nH]c(=S)c(C#N)c(C)c1CCC#N | . | . | ? | . | -119 | .
CC1CCCCN1C(=O)COC(=O)C1CCN(S(=O)(=O)c2ccc(Cl)c(C(F)(F)F)c2)CC1 (centres undefined) | . | ? | .[15.4 µM] | . | -65 | .
C=CCOc1ccc2c(OC)c3ccoc3nc2c1OC | . | . | . | . | . | .
NC(=O)c1c(NC(=O)C2COc3ccccc3O2)sc2c1CCN(Cc1ccccc1)C2 (centres undefined) | . | . | .[15.4 µM] | . | -97.3 | .
O=C(CSc1nncn1-c1ccccc1)Nc1ccccc1 | . | . | .[15.4 µM] | . | . | .
Cc1ccc(NC(=O)COc2ccccc2C(N)=O)cc1S(=O)(=O)N1CCCCCC1 | . | . | ? | . | . | 35µM
CC(C)(C)Cc1c(-c2ccc(Br)cc2)nc2ccc(Cl)cn12 | / | . | . | / | . | /
CCN(CC)S(=O)(=O)c1ccc2c(c1)N(CC(=O)Nc1cccnc1Cl)C(=O)CO2 | 13µM | . | ? | . | . | .
CCc1ccc2oc(C(=O)Nc3cccc(Cl)c3C)cc(=O)c2c1 | . | / | / | / | . | /
COc1ccccc1NC(=O)c1ccccc1NS(=O)(=O)c1cccs1 | . | . | . | . | . | .
Cc1cccc([C@@H]2[C@@H]3C(=O)N(Cc4ccccc4)C(=O)[C@@H]3[C@]3(C)C(=O)N(c4cccc(F)c4)C(=O)N23)c1 | . | . | / | . | / | 28µM
Cn1c(=O)n(C)c2cc([N+](=O)[O-])c(N3CCN(S(C)(=O)=O)CC3)cc21 | . | . | . | . | . | .
O=C(COC(=O)C1CCC1)NCc1ccc(Cl)cc1Cl | . | . | .[15.4 µM] | . | . | .
COC(=O)c1ccccc1NC(=O)c1cnc2c(-c3cccc(C)c3)c(C)nn2c1C | . | / | / | / | . | /
Cn1c(=O)c2[nH]c(COc3ccccc3)nc2n(C)c1=O | / | . | 3.2µM | . | . | .
O=c1[nH]cnc2c1c(-c1ccccc1)cn2-c1cccc(Cl)c1 | . | . | . | . | -112 | .
COc1ccc2[nH]c3c(NCCC4=CCCCC4)ncnc3c2c1 | . | . | .[15.4 µM] | . | -71 | 28µM
COc1ccc(OC)c(C2C(C(=O)Nc3ccccc3OC)=C(C)Nc3c(C(=O)Nc4ccc(F)cc4)cnn32)c1 (centres undefined) | . | / | / | / | . | /
CC/C(=N\NC(=O)CCC(=O)NCc1ccccc1)c1ccc(O)cc1 | . | . | .[15.4 µM] | . | . | .
Cn1c(=O)c2sccc2n2c(CCCC(=O)NCc3ccco3)nnc12 | 14µM | . | ? | . | . | .
Cc1ccc(Cl)cc1N1CCN(C(=O)C2CCN(S(=O)(=O)c3c(C)nn(C)c3C)CC2)CC1 | . | . | .[15.4 µM] | ? | . | 40µM
SMILES | RXFP1 agonist | a7 integrin act | gsp agonist | S-ASM inh | RXFP1 antagonist | gsp antagonist
CC1CCCC(C)N1S(=O)(=O)c1ccc(NC(=O)CNC2CCCC2)cc1 (centres undefined) | . | . | .[15.4 µM] | . | . | .
CC(=O)N1CC(=O)N=C1SCC(=O)Nc1nc(-c2ccccc2)c(-c2ccccc2)s1 | . | . | . | . | -86.4 | .
CN(C)c1ccc(/C(=N\O)C(F)(F)F)cc1 | . | .[7.66 µM] | . | . | . | 40µM
COc1cc(C(C)=O)ccc1OCC(=O)Nc1ccc(C)c(S(=O)(=O)N2CCCCCC2)c1 | . | . | . | . | . | 32µM
COc1ccc(NS(=O)(=O)c2cc(Br)cc3c2N(C(=O)C2CC2)CC3)cc1OC | . | / | / | / | . | /
CCN1CCN(c2ccc(NC(=O)CC3OC(=O)c4ccccc43)cc2C)CC1 (centres undefined) | / | . | . | / | . | /
CCc1ccc(C2C(C#N)=C(N)SC(N)=C2C#N)cc1 | . | . | 39.8µM | . | . | .
Cn1c2c(c(=O)n(C)c1=O)C(C(F)(F)F)(C(F)(F)F)N=C(CCC1CCCCC1)N2 | . | . | .[15.4 µM] | . | -65 | .
CC1CC(=O)N(CC(=O)NC2CCCCC2)c2ccccc2S1 (centres undefined) | . | . | . | . | . | .
CCN(CC)S(=O)(=O)c1cc([N+](=O)[O-])ccc1NNC(=O)Nc1ccccc1OC | . | . | . | . | . | .
CCOC(=O)c1sc2nc(C)[nH]c(=S)c2c1C | 28µM | . | 13µM | . | . | .
CCOc1ccc(/C=N/NC(=O)c2nnn(-c3nonc3N)c2-c2ccc(OCC)cc2)cc1 | . | . | .[15.4 µM] | . | . | .
Cc1cc(C)c(C#N)c(SCc2ccc(C(=O)O)cc2)n1 | . | ? | . | . | . | 40µM
CCOC(=O)c1c(NC(=O)C2COc3ccccc3O2)sc2c1CCN(Cc1ccccc1)C2 (centres undefined) | . | . | . | . | . | .
Cc1ccc(C(=O)Nc2nc(=O)n(C)s2)cc1 | . | . | . | . | . | 22µM
Cc1ccc(C)c(N2N=C(C(=O)OCC(=O)N(C)c3ccccc3)CCC2=O)c1 | . | . | . | . | . | .
CCN1CCN(Cc2c3ccccc3cc3ccccc23)CC1 | . | . | .[15.4 µM] | . | -60 | .
CC(=O)Nc1ccc2c(c1)Cc1cc(N3C(=O)C=CC3=O)ccc1-2 | / | . | . | . | -61.4 | .
CSc1ccc(CN2CCN(C(=O)CC(C)C)CC2)cc1 | . | . | . | . | -63.3 | .
CCC(=O)N1CCc2cc(S(=O)(=O)NCCC(=O)Nc3cccc(SC)c3)ccc21 | . | / | / | / | . | /
Cc1cccc(CC(Cc2nc3ccccc3[nH]2)c2nc3ccccc3[nH]2)c1 (centres undefined) | . | . | . | . | . | ?
O=c1[nH]ncc2c3ccccc3n(Cc3ccc(F)cc3)c12 | . | . | . | . | . | .
